# BAZ2B block = qHTS Assay for Inhibitors of BAZ2B; 4.4% of 360,000 active; Potency, µM (doses to about 114 µM), without a hit: at the highest dose activity change, negative = inhibition, usual class: inhibitors; AlphaScreen BAZ2B-H3K14Ac peptide displacement; AID 504333, 2011; further: on the % scale 0 is the no-effect control and ±100 the full control effect; nearly all actives have a fitted effect of over 60% in size
#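 Compounds, titrated to a top concentration of 110 uM, were incubated 30 min at room temperature with preformed BAZ2B/acetyl-K14 H3 peptide complex (50 nM each). Proximity signal was measured by AlphaScreen after 20 min with beads.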
# HP1b binding inh = HTS for Inhibitors of HP1-beta Chromodomain Interactions with Methylated Histone Tails; 0.56% of 390,000 active; Chromobox protein homolog 1 (Homo sapiens), P83916; Potency, µM (titrated, usually from 114 µM), inactives show at the highest dose activity change, negative = inhibition, hits mostly inhibitors; AlphaScreen HP1-beta / biotin-H3K9me3 peptide binding; further: nearly all actives have a fitted effect of over 70% in size
#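 Compound inhibition of the preformed complex between 50 nM HP1-beta and 50 nM biotinylated H3K9me3 peptide was read by AlphaScreen. Buffer was PBS pH 7.4 with 0.01% Tween-20. Incubations ran 30 min at room temperature, with 10 ug/mL donor/acceptor beads.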
# JMJD2A Tudor inh = qHTS Assay for Inhibitors of JMJD2A-Tudor Domain. Lysine-specific demethylase 4A (Homo sapiens), O75164. AlphaScreen JMJD2A-Tudor / H3K4me3 peptide binding. Potency, µM (doses to about 114 µM), inactives show top-dose activity change, negative = inhibition, actives largely listed as inhibitors. 4.4% of 390,000 active. AID 504339, 2011; further: on the % scale 0 is the no-effect control and ±100 the full control effect; nearly all actives have a fitted effect of over 50% in size
# Sfp PPTase inh = qHTS Assay for Inhibitors of Bacillus subtilis Sfp phosphopantetheinyl transferase (PPTase) | 3.5% of 310,000 active | Potency, µM, for the others: largest response in the series, negative = inhibition, usual class: inhibitors | Biochemical Sfp PPTase activity, qHTS | 4'-phosphopantetheinyl transferase ffp (Bacillus subtilis), Q9F4F7;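 further: the enzyme is Sfp with the accession as filed and its product quenches rhodamine fluorescence; 0% = enzyme reaction without inhibitor and -100% = no enzyme wells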
#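 After 15 min at room temperature with compound, 15 nM Sfp received 5 uM rhodamine-CoA plus 12.5 uM BHQ-2-ybbR (50 mM Hepes pH 7.6, 10 mM MgCl2). Rate came from the fluorescence difference over 30 min, ex 525/em 598 nm.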
# G9a inh = qHTS Assay for Inhibitors of Histone Lysine Methyltransferase G9a. 8.8% of 350,000 active. G9a H3K9 monomethylation, AlphaScreen, 2 h. Potency, µM (series often up to 102 µM), without a hit: at the top dose activity, negative = inhibition, usual class: inhibitors; further: on the % scale 0 is the no-effect control and ±100 the full control effect; nearly all actives have a fitted effect of over 75% in size
#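 Using a bead-based AlphaScreen, monomethylated H3K9 product from 2 h room-temperature reactions (G9a 20 nM, peptide 500 nM, SAM 20 uM) was detected with 0.5 ug/mL rabbit anti-H3K9me1 antibody.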
# L3MBTL1 inh = qHTS Assay for the Inhibitors of L3MBTL1 | 0.66% of 230,000 active | AID 485360, 2010 | AlphaScreen L3MBTL1–H3K9me1 peptide binding | Potency, µM (series often up to 57.1 µM), for inactives: at the top dose activity, negative = inhibition, hits mostly inhibitors | Lethal(3)malignant brain tumor-like protein 1 (Homo sapiens), Q9Y468; further: on the % scale 0 is the no-effect control and ±100 the full control effect; nearly all actives have a fitted effect of over 60% in size
# Target sequence (Q9Y468 whole entry, looked up): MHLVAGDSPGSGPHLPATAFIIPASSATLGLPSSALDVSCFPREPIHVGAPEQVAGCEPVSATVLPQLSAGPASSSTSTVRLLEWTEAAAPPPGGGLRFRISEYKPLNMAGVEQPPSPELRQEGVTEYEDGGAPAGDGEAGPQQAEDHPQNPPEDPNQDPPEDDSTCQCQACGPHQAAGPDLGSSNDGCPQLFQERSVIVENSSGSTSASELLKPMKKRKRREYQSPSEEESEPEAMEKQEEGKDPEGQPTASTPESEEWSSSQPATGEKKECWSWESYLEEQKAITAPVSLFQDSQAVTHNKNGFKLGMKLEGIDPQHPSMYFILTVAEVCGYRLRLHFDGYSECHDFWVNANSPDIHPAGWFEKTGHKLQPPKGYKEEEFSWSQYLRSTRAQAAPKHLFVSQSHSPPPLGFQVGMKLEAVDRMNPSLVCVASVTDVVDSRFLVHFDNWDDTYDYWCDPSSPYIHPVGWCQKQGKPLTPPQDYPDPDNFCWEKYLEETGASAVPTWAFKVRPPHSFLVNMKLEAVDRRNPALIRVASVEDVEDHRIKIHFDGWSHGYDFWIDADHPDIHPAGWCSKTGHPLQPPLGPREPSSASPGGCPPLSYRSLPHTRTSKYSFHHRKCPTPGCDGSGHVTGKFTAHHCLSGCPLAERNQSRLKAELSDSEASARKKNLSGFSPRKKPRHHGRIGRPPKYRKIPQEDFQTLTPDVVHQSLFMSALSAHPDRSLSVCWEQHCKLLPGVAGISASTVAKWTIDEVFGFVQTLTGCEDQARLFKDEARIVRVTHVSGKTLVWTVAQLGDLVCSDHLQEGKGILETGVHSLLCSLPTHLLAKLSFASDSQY
#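 L3MBTL1 50 nM + b-AHA-H3(1-15)K9me1 75 nM, 30 min RT; compound added, 30 min RT; streptavidin donor/Ni-chelate acceptor beads 10 ug/mL each final, 30 min RT dark; AlphaScreen read.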
# An asterisk follows results filed as active; u = inconclusive; x = not tested or not shown; ! = not confirmed by another sample; [ ] = dose if it differs, or a comment. Rows were chosen to be rich in hits. Some 12% of all compounds tested hit in one or more screens of this group. The call rests on the fitted dose curve; in most records, active means well fitted curve in the direction sought with a large enough effect; inconclusive means small, poorly fitted or top-dose-only effect, or another doubt; inactive means no such curve, though single readings can be large; an effect the other way counts as inactive or inconclusive. Potency means the concentration at half of the fitted maximal effect.
SMILES,BAZ2B block,HP1b binding inh,JMJD2A Tudor inh,Sfp PPTase inh,G9a inh,L3MBTL1 inh
O=S(=O)(c1ccc2c(c1)OCCO2)N1CCN(S(=O)(=O)c2cc(F)c(Br)cc2F)CC1,x,x,-14%,x,x,x
Cc1cc(N)c2ccccc2[n+]1CCCCCCCCCC[n+]1c(C)cc(N)c2ccccc21,x,x,x,4.5µM*!,50µM*!,x
COc1ccc(CC(=O)Nc2ccc3nc(N4CCCCC4)cc(C)c3c2)cc1,1%,46%,-14%,x,4%[59 µM],x
COc1cc(C(=O)NNC(=S)NC(=O)/C=C/c2ccccc2)cc(OC)c1OC,-2%,-2%,-12%,14%,32µM*,-6%
Cc1nc2cc(NC(=O)C3COc4ccccc4O3)ccc2s1 (configuration not stated),-28%,5%,-16%,-2%,50µM*,-5%
COc1ccc(C(=O)NNc2ccccc2)cc1,u,13%,-3%,-19%,8.9µM*,8%
COC(=O)c1[nH]c2cccc(C)c2c1NC(=O)CN1CCN(C(=O)c2ccco2)CC1,x,10%,-15%,-13%,-48%[59 µM],-2%
Cc1ccc(C(=O)c2cc(C)sc2NC(=O)CN2CCN(C(=O)c3ccco3)CC2)cc1,u,u,u,u,32µM*,-29%
C/C(=N\NC(=O)COc1ccccc1-c1ccccc1)c1ccccn1,56µM*,46%,10%,10%,-8%,-2%
COc1cc(O)c2c(=O)c(O)c(-c3ccc(O)c(O)c3)oc2c1,x,x,x,-16%,x,x
Cc1cc(C)c(CN2C(=O)c3ccccc3S(=O)(=O)c3ccc(C(=O)OCC4CCCO4)cc32)c(C)c1 (configuration not stated),-10%,11%,-22%,x,-8%[59 µM],x
COc1cc(C2C(C(=O)c3cccs3)=C(O)C(=O)N2CCN2CCOCC2)cc(OC)c1OC (configuration not stated),2%,40%,2%,5%,u,-4%
O=C(CN1C(=O)C2CCCCN2c2ccc(C(=O)N3CCCC3)cc21)NCc1cccc(F)c1 (configuration not stated),-4%,10%[57 µM],-17%,x,1%[59 µM],x
COC(=O)CC1Oc2ccc(C)cc2-n2cc(-c3ccc(C)cc3)nc21 (configuration not stated),50µM*,7%,-29%,x,u,x
Cc1nn(-c2ccc(N3CCCCC3)nn2)c(C)c1CCC(=O)NCc1ccc(Cl)cc1,u,101%,u,x,11%[59 µM],x
CCCCS/C(=C(/C#N)C(N)=O)c1cc2c([nH]1)CCCC2,40µM*,u,45µM*,u,20µM*,u
Cc1ccccc1NC(=O)CSc1ccc(-c2cccnc2)nn1,2%,12%,-21%,11%,-8%,x
Cc1ccccc1Cn1ccn(-c2ccc(F)c(F)c2)c(=O)c1=O,-31%,23%,-27%,x,u,x
CN(C)S(=O)(=O)c1ccc(N2CCCC2)c(C(=O)Nc2ccccc2Br)c1,6%,28%,-17%,x,45µM*,-5%
CC(=O)c1ccc(-c2ccc(C(=O)N3CCN(c4ccc(F)cc4)CC3)o2)cc1,x,0%,u,-11%,32µM*,u
Cc1cc(NC(=O)c2coc(=O)c(Br)c2)ccc1C(C)C,13%,29%,-8%,12%,50µM*,-1%
COc1cc(NC(=S)N2CCN(CCO)CC2)cc(OC)c1,4%,48%,-15%,-3%,-3%,-6%
Cc1cc2c(s1)c1cnn(Cc3ccccc3Cl)c(=O)c1n2C,x,x,-16%,x,x,x
Oc1ccc(N=Nc2ccc(Br)cc2)c(O)c1,25µM*,-9%,-34%,-8%,u,-28%
O=C(Nc1cc(Cl)cc(Cl)c1)c1cc(S(=O)(=O)N2CCc3ccccc3C2)ccc1F,0%,35%,-13%,x,-1%[59 µM],x
SMILES,BAZ2B block,HP1b binding inh,JMJD2A Tudor inh,Sfp PPTase inh,G9a inh,L3MBTL1 inh
O=C1C=C(NCCc2cc(Br)c(O)c(Br)c2)C(=O)c2ncccc21,x,32µM*,28µM*,x,x,x
O=C(CCC(=O)c1ccc(F)cc1)Nc1ccc(Cl)cc1,6%,36%,-3%,x,u,x
Cc1occc1C(=O)N/N=C/C1=C(N2CCOCC2)C(=C\c2ccc(Cl)cc2)/CC1,11%,54%,-7%,18%,21%,5%
Cn1cccc1/C=C(\C#N)C(N)=S,u,-17%,-23%,-4%,50µM*,-9%
Clc1ccc(-c2cn3cc(Cl)ccc3n2)cc1,-1%,28%,-8%,9%,7%,x
O=C(O)c1cc(NS(=O)(=O)c2ccc(N3CCOCC3)c([N+](=O)[O-])c2)cc(C(=O)O)c1,2%,38%,6%[57.1 µM],20%,-9%[59 µM],-13%
Cc1cc(C)c(NC(=O)c2nc3ccccc3nc2N2CCCCC2)c(C)c1,3%,30%,-1%,x,-5%[59 µM],x
Cc1cc(=O)n2c(C(=O)Nc3ccc(F)c(Cl)c3)c(C(=O)Nc3cccc(C)c3C)sc2n1,-1%,-12%,-22%,x,11µM*,x
COc1ccc(OC)c(CCNC(=O)c2cc3c(=O)oc4ccc(C)cc4c3s2)c1,-9%,46%,0%,x,-29%[59 µM],x
Cc1cn2c(=O)c(S(=O)(=O)Nc3ccc(N4CCOCC4)cc3)c(C)nc2s1,-16%,45%,1%,x,-31%[59 µM],x
O=C(Nc1ccc(C2=NCCN2)cc1)c1ccc(C(=O)Nc2ccc(C3=NCCN3)cc2)c([N+](=O)[O-])c1,u,u,u,-20%,40µM*,u
COc1ccc(NS(=O)(=O)c2cc3c(cc2C)N(C(C)=O)CCO3)c(OC)c1,7%,36%,-13%,2%,10%,-5%
CCOC(=O)C(=O)N1CCN(c2nc(-c3ccc(Cl)cc3)cs2)CC1,u,u,-22%,-6%,40µM*,-10%
O=C(NCCOc1ccccc1)C1Nc2ccc(OC(F)(F)F)cc2C2C=CCC12 (configuration not stated),x,23%,-18%,x,x,x
CCOc1ccccc1N1CCN(Cc2ccc(OC)c(OC)c2OC)CC1,u,u,4µM*,-12%,u,-8%
CC(=O)N1CCC(N(CCN2CCOCC2)C(=S)Nc2ccc(C)cc2)CC1,-9%,32%,-20%,50µM*,u,x
N#Cc1ccc(OCc2cccc(S(=O)(=O)N3CCOCC3)c2)cc1,-4%,33%,-2%,x,1%,1%

# Screening data: PubChem, National Center for Advancing Translational Sciences (NCATS)
